system: T1, ARK5; settings: concentration: 1 μM, replicates: in singlicate; n = 1
T1 construct: gene NUAK1
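Note: KINOMEscan kinase panel screen.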

SMILES	%Inh [%]
O=C(Nc1ccc2c(c1)OCO2)NC1CCN(c2ccnc(NCc3ccc(F)cc3)n2)CC1 [GSK1379859]	6
O=C(Nc1n[nH]c2cc(-c3ccccc3F)ccc12)C1CC1 [SB-733371]	0
Cc1ccccc1COc1cc(-n2cnc3cc(Cl)ccc32)sc1C(N)=O [GW813349]	0
Cc1nnc(-c2ccc(C)c(-c3ccc(C(=O)O)cc3)c2)o1 [GW608005]	11
COc1ccc(-c2cc3c(C)nc(N)nc3n([C@H]3CC[C@H](O)CC3)c2=O)cn1	4
CCC(=O)c1c(-c2ccccc2)c2cc(Cl)ccc2c(=O)n1Cc1cc(S(C)(=O)=O)n(CC(F)F)n1	5
CC(C)(C)c1ccc(C(=O)Nc2cn3cc(-c4ccccc4)ccc3n2)cc1	13
Cc1c(Cn2c(C)nn3c(=O)cc(N4CCO[C@H](C)C4)nc23)cccc1C(F)(F)F [GSK2373690]	2
COc1cccc(C2=C(Nc3cccc(C(=O)O)c3)C(=O)NC2=O)c1 [SB-390770]	0
COc1cc2ncn(-c3cc(OCc4ccncc4)c(C(N)=O)s3)c2cc1OC [GSK336313]	16
COc1ccc(-c2coc3ccc(-c4nnc(SCc5cccc(C#N)c5)o4)cc23)cc1	16
Nc1nc(-c2ccccc2F)c(-c2ccnc3ccccc23)s1 [GW560459]	0
COC(=O)c1c(-c2ccccc2)c2cc(Br)ccc2c(=O)n1Cc1ccc(NC(=O)CCC(=O)O)cc1	0

Reference: article PMC5540273 (PLoS ONE, 2017)
